JMJD2A Tudor: qHTS Assay for Inhibitors of JMJD2A-Tudor Domain | Lysine-specific demethylase 4A (Homo sapiens), O75164 | AlphaScreen JMJD2A-Tudor / H3K4me3 peptide binding | Potency, µM (top dose mostly 114 µM), for the others: at the highest dose activity change, negative = inhibition, usual class: inhibitors | 390,000 compounds, 4.4% hits | AID 504339, 2011; note: % is set by controls: 0 for no effect and ±100 for the full control effect; nearly all actives have a fitted effect of over 50% in size
G9a block: qHTS Assay for Inhibitors of Histone Lysine Methyltransferase G9a. Histone-lysine N-methyltransferase EHMT2 (Homo sapiens), Q96KQ7. Potency, µM (doses to about 102 µM), without a hit: at the top dose activity, negative = inhibition, actives largely listed as inhibitors. G9a H3K9 monomethylation, AlphaScreen, 2 h. 350,000 compounds, 8.8% hits; note: % is set by controls: 0 for no effect and ±100 for the full control effect; nearly all actives have a fitted effect of over 75% in size
Target sequence (Q96KQ7 913-1193 limits assumed): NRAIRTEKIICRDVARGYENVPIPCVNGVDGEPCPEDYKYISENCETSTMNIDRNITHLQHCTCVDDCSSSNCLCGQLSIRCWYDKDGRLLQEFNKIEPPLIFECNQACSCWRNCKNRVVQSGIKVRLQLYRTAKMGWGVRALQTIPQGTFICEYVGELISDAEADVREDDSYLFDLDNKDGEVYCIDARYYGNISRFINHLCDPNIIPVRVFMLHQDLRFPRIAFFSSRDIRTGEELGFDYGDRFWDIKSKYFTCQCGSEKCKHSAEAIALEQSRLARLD
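G9a (20 nM) preincubated 15 min RT with compounds, then 500 nM biotinylated H3K9 peptide and 20 uM SAM added; 2 h RT reaction. Monomethyl-H3K9 product detected by AlphaScreen with anti-H3K9me1 antibody, streptavidin donor and anti-rabbit IgG acceptor beads.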
Sfp inh: qHTS Assay for Inhibitors of Bacillus subtilis Sfp phosphopantetheinyl transferase (PPTase); AID 1490, 2009; Biochemical Sfp PPTase activity, qHTS; Potency, µM, for the others: largest response in the series, negative = inhibition, most hits filed as inhibitors; 4'-phosphopantetheinyl transferase ffp (Bacillus subtilis), Q9F4F7; 310,000 compounds, 3.5% hits;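 note: the enzyme is Sfp with the accession as filed and its product quenches rhodamine fluorescence; 0% = enzyme reaction without inhibitor and -100% = no enzyme wells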
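Step 1, compound plus 15 nM Sfp-PPTase, 15 min, room temperature. Step 2, add rhodamine-CoA (5 uM) and BHQ-2-YbbR (12.5 uM). Step 3, read 525/598 nm fluorescence at 0 and 30 min.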
HP1b chromo inh: HTS for Inhibitors of HP1-beta Chromodomain Interactions with Methylated Histone Tails; AlphaScreen HP1-beta / biotin-H3K9me3 peptide binding; Potency, µM (titrated, usually from 114 µM), inactives show at the highest dose activity change, negative = inhibition, usual class: inhibitors; 390,000 compounds, 0.56% hits; AID 540317, 2011; note: nearly all actives have a fitted effect of over 70% in size
Target sequence (P83916 whole entry, looked up): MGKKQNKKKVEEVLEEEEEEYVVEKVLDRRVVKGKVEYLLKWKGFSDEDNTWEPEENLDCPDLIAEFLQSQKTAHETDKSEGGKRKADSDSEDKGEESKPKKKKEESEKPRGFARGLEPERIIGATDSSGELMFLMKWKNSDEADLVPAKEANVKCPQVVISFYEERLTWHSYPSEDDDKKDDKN
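HP1-beta protein (50 nM final) preincubated 30 min at room temperature with biotinylated H3(1-18)K9me3 peptide (50 nM) in PBS pH 7.4, 0.01% Tween-20, then compound added for 30 min. AlphaScreen streptavidin donor/nickel chelate acceptor beads (10 ug/mL final), 30 min dark, luminescence read.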
BAZ2B block: qHTS Assay for Inhibitors of BAZ2B; AlphaScreen BAZ2B-H3K14Ac peptide displacement; Potency, µM (titrated, usually from 114 µM), without a hit: at the top dose activity change, negative = inhibition, usual class: inhibitors; 360,000 compounds, 4.4% hits; Bromodomain adjacent to zinc finger domain protein 2B (Homo sapiens), Q9UIF8; note: % is set by controls: 0 for no effect and ±100 for the full control effect; nearly all actives have a fitted effect of over 60% in size
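Multi-concentration screen (max 110 uM) measuring displacement of acetylated histone H3 peptide from BAZ2B by AlphaScreen, using 50 nM protein, 50 nM peptide and 10 ug/mL streptavidin donor plus Ni-chelate acceptor beads.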
Active calls of the source: *; ? = inconclusive; nt = no result shown; [ ] = remark or other dose. In the library only some 12% were active in any assay of this set; here they are far more common. Calls come from the whole dose curve; as a rule, active = well fitted curve in the direction sought with a large enough effect; inconclusive = small, poorly fitted or top-dose-only effect, or another doubt; inactive = no such curve, though single readings can be large; an effect the other way counts as inactive or inconclusive. Potency is the fitted concentration of half-maximal effect.

SMILES	JMJD2A Tudor	G9a block	Sfp inh	HP1b chromo inh	BAZ2B block
Cc1ccnc(SCC(=O)c2cccc([N+](=O)[O-])c2)n1	-5.9%	22.4µM*	50.1µM*	31.8%	-26.4%
O=C(COc1ccccc1)Nc1ccc(S(=O)(=O)N2CCCC2)cc1	-1.4%	50.1µM*	-2.5%	31.8%	0.3%
O=C(/C=C/c1ccccc1Cl)c1ccccc(=O)c1O	?	31.6µM*	44.7µM*	?	56.2µM*
COc1ccc(C(=O)Nc2cc(C(C)=O)c(C)oc2=O)cc1	-5.6%	35.5µM*	?	47.0%	-20.3%
Clc1ccc(-c2nc3nc4ccccc4nc3n2Cc2ccco2)cc1	-14.2%	-39.6%[59 µM]	7.08µM*	66.5%	-23.6%
CCN1/C(=C\C=C(C(C)=O)C(C)=O)Sc2ccccc21	-29.9%	50.1µM*	-2.1%	-4.8%	?
COc1ccccc1-n1cc(-c2ccc(Br)cc2)[nH]c1=S	?	-1.3%	9.4%	-20.3%	2.3%
Cc1ccc(C)c(NC2=NCC(=O)N2C2CCCCC2)c1	-11.4%	?	-8.8%	26.7%	7.2%
CCOc1ccc(NC(=O)CN(C)C(=O)Cc2n[nH]c(=O)c3ccccc23)cc1OCC	-4.4%	-9.2%[2.33 µM]	nt	31.8%	7.0%
COc1ccc(C(=O)NCCc2ccc(C(F)(F)F)cc2)cc1S(=O)(=O)N1CCOCC1	-1.4%	-0.7%[12.7 µM]	nt	27.1%	0.1%
CCN1CCN(C(=S)c2ccc(-c3ccccc3)cc2)CC1	-22.1%	31.6µM*	22.4µM*	-8.7%	-29.0%
CCOC(=O)N1CCN(C(=O)C(=O)N/N=C/c2ccc(OC)cc2OC)CC1	-4.7%	42.9%[59 µM]	5.0%	12.7%	-0.2%
Cn1nc(C(F)(F)F)c2cc(C(=O)O)sc21	-3.0%[11.4 µM]	2.7%	6.9%	21.0%	-8.3%
COc1ccc(/C=C(/NC(=O)c2ccccc2)C(=O)N2CCCC2)cc1	-9.5%	17.7%	12.9%	31.8%	-0.4%
CCCCC1(C)Nc2ccccc2-c2nc3ccccc3n21 (centres undefined)	16.2%	nt	10.2%	74.2%	-3.5%
CN(Cc1ccccc1)C(=O)COc1ccc(N(C)S(=O)(=O)c2ccc(F)cc2)cc1	-11.6%	nt	-9.6%	16.1%	-0.2%
O=C(CCCCCN1CCN(c2ccccc2-c2ccccc2)CC1)NC1CCCc2ccccc21 (centres undefined)	nt	12.6µM*	nt	nt	nt
CCOC(=O)Cn1nnnc1C(CC)N(Cc1cc2c(C)cc(C)cc2[nH]c1=O)C1CCCC1 (centres undefined)	nt	2.1%	10.4%	nt	3.2%
C#CCOCCOCCOCCNc1nc(N2CCN(C(=O)[C@H](C(C)C)n3cc(CCO)nn3)CC2)nc(N2CCN(C(=O)[C@H](CCCCN)n3cc(CCCC)nn3)CC2)n1	-35.2%	28.2µM*	-2.5%	25.0%	?
CCOc1ccc(NS(=O)(=O)c2ccc3[nH]cc(C(=O)NCc4ccco4)c(=O)c3c2)cc1	-26.0%	?	nt	-3.5%	nt
COc1cccc(C2C(C(C)=O)=C(O)C(=O)N2CCNCCO)c1 (centres undefined)	nt	24.3%[12.7 µM]	16.1%	nt	-16.6%
CCn1c(O)c(/C=C2\C=Nc3ccccc32)sc1=Nc1ccccc1	-23.9%	33.8%	27.0%	1.2%	-30.8%[57.1 µM]
Cc1cccc(CC2SC(N3CCN(c4ccccc4)CC3)=NC2=O)c1 (centres undefined)	-19.5%	-13.8%[59 µM]	6.7%	29.3%	-37.3%
Cc1cc(C)nc(Sc2nc(Cl)nc(N(c3ccccc3)c3ccccc3)n2)n1	6.31µM*	?	25.1µM*	40.7%	?
O=C(O)COc1ccc(C(=O)c2ccccc2)cc1	7.1%	-30.6%	28.2%	30.9%	1.9%
SMILES	JMJD2A Tudor	G9a block	Sfp inh	HP1b chromo inh	BAZ2B block
Cc1ccc(CN2C(=O)N/C(=C/c3ccc4c(c3)n(C)c(=O)n4C)C2=O)cc1	nt	20.3%	-3.0%	nt	?
CCOc1ccc(-n2c(=O)c3c(C)c(C)sc3n(Cc3cc(=O)n4cc(Cl)ccc4n3)c2=O)cc1	-9.6%	4.6%[59 µM]	nt	22.7%	2.1%
CCOC(=O)N1CCC(N(CCN(C)C)C(=S)Nc2ccccc2Cl)CC1	-9.2%	27.3%[59 µM]	9.8%	34.7%	0.5%
O=C(CSc1nc(-c2cccc(Cl)c2)nc2cc(=O)[nH]n12)Nc1ccccc1	?	-6.7%[59 µM]	nt	-0.6%	56.2µM*
O=C(O)CCS(=O)(=O)Cc1cccc(Cl)c1	-19.2%	-3.8%	14.6%	41.3%	-3.1%
O=C(O)c1cccc(N2C(=O)CCC2=O)c1	nt	nt	4.2%	nt	-31.8%
O=C(C[n+]1ccccc1)N/N=C/c1cc(Br)cc(Br)c1O	22.4µM*	-11.8%	2.9%	26.6%	10µM*
O=[N+]([O-])c1cccc(-c2cn(-c3ccccc3)c(=S)[nH]2)c1	-28.3%	1.58µM*	15.4%	25.7%	0.5%
COc1ccc2c(c1)CC/C(=C/c1ccncc1)C2=O	-15.1%	5.9%[59 µM]	6.6%	13.0%	-31.1%
COCCSc1ccccc1C(=O)Nc1cc([N+](=O)[O-])ccc1OC	-14.5%	39.8µM*	17.2%	18.0%	-16.8%
C=CCn1c(SCc2cc(=O)n3cc(C)ccc3n2)nnc1-c1ccc(F)cc1	2.8%	-17.1%[59 µM]	2.1%	26.1%	3.6%
Cc1cccc(NC(=O)C2C3C=CC(O3)C2C(=O)O)c1 (centres undefined)	nt	28.2µM*	2.7%	nt	4.4%
CC(=O)c1cc(NC(=O)c2cccc(C(F)(F)F)c2)c(=O)oc1/C=C/N(C)C	-9.2%	10.4%	5.0%	21.4%	-4.5%
CN(C)CCCN(C(=O)c1sc2ccccc2c1Cl)c1nc2c(F)cccc2s1	?	25.1µM*	50.1µM*	-7.2%	-16.6%
COc1ccc(NC(=O)C2CCN(C(=O)c3cccs3)CC2)cc1OC	-6.4%	29.6%[59 µM]	5.6%	66.3%	-3.5%
O=C(Nc1ccccc1F)c1ccc(Cn2nc(N3CCN(c4ccccc4)CC3)ccc2=O)o1	50.1µM*	?	nt	8.1%	31.6µM*
Cc1nnc(NC(=O)c2nc(SCc3ccccc3F)ncc2Cl)s1	-13.8%	11.6%[59 µM]	nt	63.7%	15.2%
C=CCn1c(C(C)NC(=O)c2cccc(C)c2)n[nH]c1=S (centres undefined)	17.8µM*	28.2µM*	11.5%	38.6%	-4.4%
Oc1ccccc1C1=Nc2nc3ccccc3n2C(c2ccccc2)C1 (centres undefined)	?	12.6µM*	-23.3%	4.4%	?
Cc1ccc(OCC(=O)N/N=C/c2cccn2C)cc1	-33.3%	26.1%[59 µM]	4.4%	-26.9%	?
C=CCn1c(O)c(C2=c3ccccc3=NC2=O)c2ccccc21	10µM*	6.31µM*	44.7µM*	?	6.31µM*
COc1ccc(C2(CNC(=O)/C=C/c3ccco3)CCCC2)cc1OC	-25.2%	?	22.4µM*	11.3%	?
Cc1csc(NC(=O)C2CCN(C(=O)c3ccccc3C)CC2)n1	-4.3%	-4.8%[59 µM]	5.6%	31.5%	-22.8%
CC1(C)Cc2nc3oc4c(=S)nc[nH]c4c3cc2CO1	25.1µM*	44.7µM*	22.4µM*	24.6%	7.0%

Bioassay records: PubChem, National Center for Advancing Translational Sciences (NCATS)
